{"source": "PubChem BioAssay (EPA / NIEHS)", "key": {"[1]": {"test": "CCTE_Shafer_MEA_dev_mutual_information_norm: CCTE's Neural Network Formation Assay for Mutual Information Normalization, Shafer Lab (AID 2284091);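 as to AC50: potency is for a decrease in mutual information relative to DMSO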", "how_it_was_run": "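Neurons from rat cortex were seeded at 1.5 x 10^5 cells/well onto PEI-coated MEAs in a laminin drop, then exposed to compound from day 0 for twelve days. Network recordings on four days gave mutual information, summarised by AUC relative to DMSO.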"}, "[2]": {"test": "CCTE_Shafer_MEA_dev_correlation_coefficient_mean: CCTE's Neural Network Formation Assay for Mean Correlation Coefficient, Shafer Lab (AID 2284093);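 as to AC50: potency fitted for loss of correlation relative to DMSO vehicle wells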", "how_it_was_run": "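Read-out: well-mean correlation coefficient of spike trains between electrode pairs, collapsed over four recording days as trapezoidal area-under-the-curve. Developing rat cortical neuron networks grown on MEAs received test chemical continuously from plating.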"}, "[3]": {"test": "CCTE_Shafer_MEA_acute_LDH: CCTE's Lactate Dehydrogenase Assay for Cytotoxicity in the Neural Acute Assay, Shafer Lab (AID 2284086; active = hit-call score of the fitted dose curve at least 0.9, where 1 is the maximum;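 also: active means LDH release rises above DMSO vehicle level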)", "how_it_was_run": "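Cytotoxicity readout: spectrophotometric LDH activity in supernatant of rat primary cortical neurons, post-plating day 13 or 15, sampled after 40 min compound exposure; signal gain relative to DMSO baseline.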"}, "[4]": {"test": "CCTE_Mundy_HCI_Cortical_Synap_Neur_Matur_NeuriteSpotCountPerNeuriteLength: CCTE's Synaptogenesis and Neurite Maturation Assay in rat cortical cells for Neurite Spot Count per Neurite Length, Mundy Lab (AID 2284210)", "how_it_was_run": "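Read-out: synaptophysin puncta counted along MAP2-stained neurites, normalised to neurite length, by automated high-content imaging. Rat cortical cells; AraC DIV 5; chemical dosing DIV 7; termination DIV 12. DMSO baseline.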"}, "[5]": {"test": "CCTE_Mundy_HCI_Cortical_Synap_Neur_Matur_BPCount: CCTE's Synaptogenesis and Neurite Maturation Assay in rat cortical cells for Branch Point Count, Mundy Lab (AID 2284211)", "how_it_was_run": "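In this multiplexed morphology assay, cortical cells from rat receive chemicals at DIV 7 and are fixed at DIV 12, then immunostained and imaged; branch points are counted, with DMSO as baseline.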"}, "[6]": {"test": "IUF_NPC1b_proliferation_BrdU_72hr: Leibniz Research Institute for Environmental Medicine (IUF) 72-hour Neural Progenitor Cell Bromodeoxyuridine (BrdU) Proliferation Assay (NPC1b) (AID 2284207)", "how_it_was_run": "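Luminescent BrdU ELISA measured DNA synthesis during the last 16 h of a 72 h exposure of primary human neural progenitor spheres grown with EGF and FGF. Signal was fitted relative to DMSO controls.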"}, "[7]": {"test": "IUF_NPC1a_proliferation_area_72hr: Leibniz Research Institute for Environmental Medicine (IUF) 72-hour Neural Progenitor Cell Proliferation Area Assay (NPC1a) (AID 2284208)", "how_it_was_run": "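Single 0.25–0.35 mm human fetal neural progenitor spheres in proliferation medium with EGF and FGF, exposed 72 h from plating without renewal at 37C, pH 7.2-7.6. Sphere area growth measured by automated phase-contrast imaging, relative to DMSO.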"}, "[8]": {"test": "IUF_NPC1_viability_72hr: Viability Assessment at 72 hours in the Leibniz Research Institute for Environmental Medicine (IUF) Neural Progenitor Cell Proliferation Assay (NPC1) (AID 2284209)", "how_it_was_run": "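Three-day continuous exposure of human neural progenitor spheres under EGF/FGF-driven proliferation; cell viability scored by alamar blue signal versus DMSO.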"}, "[9]": {"test": "UKN2_HCS_IMR90_neural_migration: University of Konstanz (UKN) Leist Lab Neural Crest Cell Migration Assay in human induced IMR90 Pluripotent Stem Cells (UKN2) (AID 2284204)", "details": "actives raise or lower the signal", "how_it_was_run": "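Stopper-exclusion migration (cMINC), human iPSC-derived neural crest cells; N2-S + EGF/FGF; compound added 24 h post-stopper removal, 24 h exposure. Readout: calcein-AM/Hoechst 30 min, HCS fluorescence imaging; bidirectional fitting, DMSO baseline.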"}}, "note": "Values joined by “and” are separate entries in the source; they are usually repeats but may differ in a detail not shown here. Equal entries are not always repeated. Records with an inconclusive call do not appear. The source holds several records for some structures; these can differ, active in one and inactive in another. Active and inactive are the calls of the source. The calls were made as follows, unless noted: active = hit-call score of the fitted dose curve at least 0.9, where 1 is the maximum; inactive = score below 0.9.", "data": [{"compound": "CCNS(=O)(=O)C(F)(F)C(F)(F)C(F)(F)C(F)(F)C(F)(F)C(F)(F)C(F)(F)C(F)(F)F", "values": [{"measurement": "AC50", "setting": "[1]", "result": "2.98 µM (active) and 2.72 µM (active)"}, {"measurement": "AC50", "setting": "[2]", "result": "2.98 µM (active) and 4.98 µM (active)"}]}, {"compound": "ClCCOCCCl", "values": [{"measurement": "outcome", "setting": "[3]", "result": "inactive"}]}, {"compound": "Nc1cc(Cl)cc(C(=O)O)c1Cl", "values": [{"measurement": "outcome", "setting": "[1]", "result": "inactive"}, {"measurement": "outcome", "setting": "[2]", "result": "inactive"}, {"measurement": "outcome", "setting": "[4]", "result": "inactive"}, {"measurement": "outcome", "setting": "[5]", "result": "inactive"}]}, {"compound": "CCC(C)c1ccc(O)cc1", "note": "(configuration not stated)", "values": [{"measurement": "outcome", "setting": "[3]", "result": "inactive"}]}, {"compound": "CCN(CC)CCO", "values": [{"measurement": "outcome", "setting": "[3]", "result": "inactive"}]}, {"compound": "C[N+](C)(C)CC1CO1", "note": "(configuration not stated)", "values": [{"measurement": "outcome", "setting": "[3]", "result": "inactive"}]}, {"compound": "Clc1ccc(C(c2ccc(Cl)cc2)C(Cl)Cl)cc1", "values": [{"measurement": "outcome", "setting": "[3]", "result": "inactive"}, {"measurement": "AC50", "setting": "[1]", "result": "2.01 µM (active)"}, {"measurement": "AC50", "setting": "[2]", "result": "3.89 µM (active)"}]}, {"compound": "CN(C)[C@@H]1C(=O)C(C(N)=O)=C(O)[C@@]2(O)C(=O)C3=C(O)c4c(O)cccc4[C@@](C)(O)[C@H]3C[C@@H]12", "values": [{"measurement": "outcome", "setting": "[1]", "result": "inactive"}, {"measurement": "outcome", "setting": "[2]", "result": "inactive"}, {"measurement": "outcome", "setting": "[4]", "result": "inactive"}, {"measurement": "AC50", "setting": "[5]", "result": "474 nM (active)"}]}, {"compound": "O=Cc1ccco1", "values": [{"measurement": "outcome", "setting": "[3]", "result": "inactive"}]}, {"compound": "Cc1cc(N=Nc2ccccc2C)ccc1N", "values": [{"measurement": "outcome", "setting": "[3]", "result": "inactive"}]}, {"compound": "Clc1ccc(C(c2ccc(Cl)cc2)C(Cl)(Cl)Cl)cc1", "values": [{"measurement": "outcome", "setting": "[3]", "result": "inactive"}, {"measurement": "AC50", "setting": "[1]", "result": "971 nM (active) and 2.52 µM (active)"}, {"measurement": "AC50", "setting": "[2]", "result": "3 µM (active) and 4.07 µM (active)"}]}, {"compound": "c1ccc(N=Nc2ccccc2)cc1", "values": [{"measurement": "outcome", "setting": "[3]", "result": "inactive"}]}, {"compound": "OCCOCCO", "values": [{"measurement": "outcome", "setting": "[1]", "result": "inactive"}, {"measurement": "outcome", "setting": "[2]", "result": "inactive"}, {"measurement": "outcome", "setting": "[6]", "result": "inactive"}, {"measurement": "outcome", "setting": "[7]", "result": "inactive"}, {"measurement": "outcome", "setting": "[8]", "result": "inactive"}, {"measurement": "outcome", "setting": "[4]", "result": "inactive"}, {"measurement": "outcome", "setting": "[5]", "result": "inactive"}]}, {"compound": "[O-][Cl+]O", "values": [{"measurement": "outcome", "setting": "[1]", "result": "inactive"}, {"measurement": "outcome", "setting": "[2]", "result": "inactive"}, {"measurement": "AC50", "setting": "[6]", "result": "2180 nM (active)"}, {"measurement": "outcome", "setting": "[7]", "result": "inactive"}, {"measurement": "outcome", "setting": "[8]", "result": "inactive"}, {"measurement": "outcome", "setting": "[4]", "result": "inactive"}, {"measurement": "outcome", "setting": "[5]", "result": "inactive"}]}, {"compound": "COP(=S)(OC)SCN1C(=O)c2ccccc2C1=O", "values": [{"measurement": "AC50", "setting": "[1]", "result": "22.7 µM (active)"}, {"measurement": "outcome", "setting": "[1]", "result": "inactive"}, {"measurement": "AC50", "setting": "[2]", "result": "19 µM (active)"}, {"measurement": "outcome", "setting": "[2]", "result": "inactive"}, {"measurement": "outcome", "setting": "[9]", "result": "inactive"}, {"measurement": "AC50", "setting": "[6]", "result": "499 nM (active)"}, {"measurement": "outcome", "setting": "[7]", "result": "inactive"}, {"measurement": "outcome", "setting": "[8]", "result": "inactive"}, {"measurement": "outcome", "setting": "[4]", "result": "inactive"}, {"measurement": "outcome", "setting": "[5]", "result": "inactive"}]}]}
